From PubChem BioAssay (EPA / NIEHS)
Calls of active or inactive are those of the source. The calls were made as follows: active = hit-call score of the fitted dose curve at least 0.9, where 1 is the maximum; inconclusive = response in the unintended direction; inactive = score below 0.9.

The compounds below were run on SERPINA7 (gene 6906) (assay: CCTE_GLTED_hTBG: CCTE's human Thyroxine-binding Globulin (TBG) Inhibition Assay, Great Lakes Toxicology and Ecology Division (GLTED) Lab (AID 2284343);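 also: active chemicals lower fluorescence versus DMSO baseline by displacing probe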).
Description: CCTE_GLTED_hTBG is a cell-free, single-readout assay designed to test the chemicals' ability to displace T4 from the human thyroxine-binding globulin (TBG) protein. TBG is incubated in presence of test chemical for 2 hours during which disrupting chemicals displace ANSA from the TBG protein. Results read fluorescence at 380 excitation and 475 emission.CCTE_GLTED_hTBG is the assay component measured from the CCTE_GLTED_hTBG assay. It is designed to make measurements of fluorescent polarization, using a form of binding reporter, as detected with Fluorescence signals by Fluorescence technology.Data from the assay component CCTE_GLTED_hTBG was analyzed at the assay endpoint CCTE_GLTED_hTBG in the positive analysis fitting direction relative to DMSO as the negative control and baseline of activity. Using a type of binding reporter, loss-of-signal activity can be used to understand a chemical's ability to displace T4 from thyroxine-binding globulin. To generalize the intended target to other relatable targets, this assay endpoint is annotated to the 'transporter' intended target family, where the subfamily is 'hormone carrier protein'.
Human transthyretin (TTR) assay, developed at Great Lakes Toxicology and Ecology Division (GLTED) within the EPA's Center for Computational Toxicology and Exposure (CCTE), is designed to test the chemicals' ability to displace T4 from the TTR protein. TTR (0.5uM) is incubated in presence of test chemical for 2 hours during which disrupting chemicals displace ANSA from the TTR protein. Results read fluorescence at 380 excitation and 475 emission.

Question: `CN(C)c1ccc(C(=C2C=CC(=[N+](C)C)C=C2)c2ccc(N(C)C)cc2)cc1` was tested. Which AC50 did it give?
Answer: Its AC50 is 50 µM (active).

Question: How did the AC50 turn out when `CCCCCc1ccc(N)cc1` was run?
Answer: Its AC50 is 29.9 µM (active).

Question: Which AC50 does the source give for `O=C(O)Cn1c(=O)n(Cc2ccc(Br)cc2F)c(=O)c2ccc(Cl)cc21` here?
Answer: The AC50 was 18.1 µM (active).

Question: `CCCCCCCCOC(=O)c1cc(O)c(O)c(O)c1` was tested. Which AC50 did it give?
Answer: The AC50 was 3.42 µM (active).

Question: With `CC/C(=C(/CC)c1ccc(O)cc1)c1ccc(O)cc1` as the compound, how does the AC50 read?
Answer: The AC50 was 1.87 µM (active).

Question: `O=C(O)Cc1cc(I)c(Oc2ccc(O)c(I)c2)c(I)c1` was tested. Which AC50 did it give?
Answer: The AC50 was 0.0733 µM (active).

Question: Which AC50 does the source give for `CC(C)(c1cc(Br)c(O)c(Br)c1)c1cc(Br)c(O)c(Br)c1` here?
Answer: The AC50 was 2.16 µM (active).

Question: `Cc1oc2c(NC(=O)c3c(Cl)cccc3Cl)cccc2c1C(C)(C)O` was tested. Which AC50 did it give?
Answer: Its AC50 is 13.6 µM (active).

Question: With `CCCCCCCCOc1ccc(C(=O)c2ccccc2)c(O)c1` as the compound, how does the AC50 read?
Answer: The AC50 was 39.1 µM (active).

Question: `NC(=O)c1nc(-c2cccc(-c3cc(F)ccc3OCC(F)(F)C(F)(F)F)c2)n[nH]1` was tested. Which AC50 did it give?
Answer: The AC50 was 3.35 µM (active).
